PubChem BioAssay (Tox21)
The source made the active and inactive calls. A call without a number means that no potency is given here. Unless noted, the call rests on the fitted dose curve; in most records, active means well fitted curve in the direction sought with a large enough effect in the repeat runs; inconclusive means weak or mixed curves; inactive means no such curve, though single readings can be large; an effect the other way counts as inactive or inconclusive.

Tests used:
[1] = qHTS assay to identify small molecule antagonists of the thyroid receptor (TR) signaling pathway - cell viability counter screen (AID 743064); further: nearly all actives have a fitted effect of over 50% in size; further: potency means the concentration at half of the fitted maximal effect
Method in brief: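 Compounds were tested on GH3.TRE-Luc cells in the presence of T3 at 1 nM final. Following 23.5 h at 37 °C, cell viability was quantified by CellTiter-Fluor.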

[2] = qHTS assay to identify small molecule antagonists of the thyroid receptor (TR) signaling pathway (AID 743065); further: nearly all actives have a fitted effect of over 55% in size; further: potency means the concentration at half of the fitted maximal effect
Method in brief: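 Antagonism measured as loss of luciferase signal in GH3 cells stably carrying a TRE-luciferase reporter, co-treated with compound and T3 (1 nM final) for 23.5 h at 37 C. Viability was read in the same well by CellTiter-Fluor.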

[3] = tested on: thyroid hormone receptor (rat, GH3 cells); assay: qHTS assay to identify small molecule agonists of the thyroid receptor (TR) signaling pathway (AID 743066; calls by dose curve)
[4] = target: Estrogen receptor (Homo sapiens) (UniProt P03372); assay: qHTS assay to identify small molecule antagonists of the estrogen receptor alpha (ER-alpha) signaling pathway (AID 743069; active means well fitted curve in the direction sought with a large enough effect in the signal ratio in the repeat runs, not every such curve was filed as active; inconclusive means weak or mixed curves, or effect the other way; inactive means no such curve, though single readings can be large or run the other way; the % refers to the signal ratio; further: potency means the concentration at half of the fitted maximal effect)
Method in brief: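 Fluorescence intensity from a beta-lactamase FRET substrate served as the read-out. Cells: HEK293 with stably integrated ER-alpha-UAS-bla reporter. Agonist 17beta-estradiol was co-added with compounds; incubation 18 hr at 37C, substrate 2 hr at room temperature.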

[5] = qHTS assay to identify small molecule antagonists of the estrogen receptor alpha (ER-alpha) signaling pathway - cell viability counter screen (AID 743074; calls by dose curve; further: nearly all actives have a fitted effect of over 45% in size)
[6] = target: Estrogen receptor (Homo sapiens) (UniProt P03372); assay: qHTS assay to identify small molecule agonists of the estrogen receptor alpha (ER-alpha) signaling pathway (AID 743075; calls by dose curve)
[7] = target: Estrogen receptor (Homo sapiens) (UniProt P03372); assay: qHTS assay to identify small molecule agonists of the estrogen receptor alpha (ER-alpha) signaling pathway using the BG1 cell line (AID 743079); settings: BG1Luc4E2 cells, ERE-luciferase agonist, 22 h; activation: at 70.3 µM (top of the series); further: nearly all actives have a fitted effect of over 20% in size; further: potency means the concentration at half of the fitted maximal effect
[8] = qHTS assay to identify small molecule antagonists of the estrogen receptor alpha (ER-alpha) signaling pathway using the BG1 cell line (AID 743080; calls by dose curve;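 further: BG1 cells stimulated with 17beta-estradiol alongside compound; nearly all actives have a fitted effect of over 25% in size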)
Method in brief: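 Luciferase inhibition measured with ONE-Glo after 30 min at RT in BG1Luc4E2 cells given test compounds and 17beta-estradiol for 21.5 h at 37 C; CellTiter-Fluor viability read in the same wells beforehand.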

[9] = qHTS assay to identify small molecule antagonists of the estrogen receptor alpha (ER-alpha) signaling pathway using the BG1 cell line - cell viability counter screen (AID 743081);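 further: compound given together with 17beta-estradiol as the ER stimulus; nearly all actives have a fitted effect of over 45% in size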; further: potency means the concentration at half of the fitted maximal effect
Aromatase (Homo sapiens) = Aromatase (Homo sapiens) (UniProt P11511); assay: qHTS assay to identify aromatase inhibitors (AID 743083); further: nearly all actives have a fitted effect of over 55% in size; further: potency means the concentration at half of the fitted maximal effect
Chain of Aromatase (Homo sapiens) (P11511 whole entry, looked up): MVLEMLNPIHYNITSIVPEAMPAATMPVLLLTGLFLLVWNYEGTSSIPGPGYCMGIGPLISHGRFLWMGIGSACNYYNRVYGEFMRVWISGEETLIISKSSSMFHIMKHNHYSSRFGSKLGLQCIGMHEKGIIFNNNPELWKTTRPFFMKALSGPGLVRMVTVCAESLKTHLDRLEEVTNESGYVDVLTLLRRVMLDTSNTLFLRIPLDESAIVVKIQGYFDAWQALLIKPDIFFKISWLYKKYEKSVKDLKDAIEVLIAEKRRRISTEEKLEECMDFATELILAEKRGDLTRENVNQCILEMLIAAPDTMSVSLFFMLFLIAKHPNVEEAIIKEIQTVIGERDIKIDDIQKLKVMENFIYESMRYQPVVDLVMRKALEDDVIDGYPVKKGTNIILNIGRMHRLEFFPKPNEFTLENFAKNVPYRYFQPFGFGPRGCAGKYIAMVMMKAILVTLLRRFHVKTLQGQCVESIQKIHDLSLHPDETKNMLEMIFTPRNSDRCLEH

Chain of Estrogen receptor (Homo sapiens) (P03372 whole entry, looked up): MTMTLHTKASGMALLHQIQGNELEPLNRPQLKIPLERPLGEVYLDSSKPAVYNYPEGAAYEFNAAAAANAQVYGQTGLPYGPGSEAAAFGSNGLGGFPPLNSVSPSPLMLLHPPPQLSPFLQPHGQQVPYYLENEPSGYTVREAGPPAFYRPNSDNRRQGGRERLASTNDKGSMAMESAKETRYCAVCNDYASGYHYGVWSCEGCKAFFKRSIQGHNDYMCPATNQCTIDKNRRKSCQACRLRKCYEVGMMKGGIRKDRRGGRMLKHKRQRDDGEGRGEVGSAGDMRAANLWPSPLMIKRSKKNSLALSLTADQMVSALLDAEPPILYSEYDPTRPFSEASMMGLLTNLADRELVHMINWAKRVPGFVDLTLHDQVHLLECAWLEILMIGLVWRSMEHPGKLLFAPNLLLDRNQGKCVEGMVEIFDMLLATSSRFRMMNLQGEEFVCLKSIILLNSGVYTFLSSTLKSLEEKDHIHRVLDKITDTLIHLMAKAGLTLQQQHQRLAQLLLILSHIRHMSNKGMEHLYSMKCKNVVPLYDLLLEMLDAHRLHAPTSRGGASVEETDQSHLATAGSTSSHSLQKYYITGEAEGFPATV

SMILES | Potency [1] | Potency [2] | outcome [3] | Potency [4] | Potency [5] | Potency [6] | Potency [7] | Potency [8] | Potency [9] | Potency (Aromatase (Homo sapiens))
CCOc1ccccc1O[C@H](c1ccccc1)[C@H]1CNCCO1 | 16.8 µM (active) | 26.6 µM (active) | inactive | inactive | inactive | inactive | inactive | inactive | inactive | inactive
Cc1ccco1 | inactive | inactive | inactive | inactive | inactive | inactive | inactive | inactive | inactive | inactive
Cc1ccccc1N=C(N)Nc1ccccc1C | inactive | inactive | inactive | inactive | inactive | inactive | inactive | inactive | – | inactive
Nc1ccc(N=Nc2ccccc2)c(N)c1 | 53.3 µM (active) | inactive | inactive | inactive | inactive | inactive | 0.336 µM (active) | – | 26.7 µM (active) | inactive
CCn1cc(C(=O)O)c(=O)c2cc(F)c(N3CCNCC3)cc21 | inactive | inactive | inactive | inactive | inactive | inactive | inactive | inactive | inactive | inactive
C=C1C[C@@]23CC[C@H]4[C@@](C)(CCC[C@@]4(C)C(=O)O[C@@H]4O[C@H](CO)[C@@H](O)[C@H](O)[C@H]4O)[C@@H]2CC[C@]1(O[C@@H]1O[C@H](CO)[C@@H](O)[C@H](O[C@@H]2O[C@H](CO)[C@@H](O)[C@H](O)[C@H]2O)[C@H]1O[C@@H]1O[C@H](CO)[C@@H](O)[C@H](O)[C@H]1O)C3 | inactive | inactive | inactive | inactive | inactive | inactive | inactive | inactive | – | inactive
Cc1cc(C)cc(N)c1 | inactive | inactive | inactive | inactive | inactive | inactive | inactive | inactive | inactive | inactive
CN1C(C(=O)Nc2ccccn2)=C(O)c2sccc2S1(=O)=O | inactive | inactive | inactive | inactive | inactive | inactive | inactive | inactive | – | inactive
CCC1(CO)COCOC1 | inactive | inactive | inactive | inactive | – | inactive | inactive | inactive | inactive | inactive
O=C(Cn1ccnc1[N+](=O)[O-])NCCO | inactive | inactive | inactive | inactive | – | inactive | inactive | inactive | inactive | inactive
CN1C(=O)OC(C)(C)C1=O | inactive | inactive | inactive | inactive | inactive | inactive | inactive | inactive | inactive | inactive
C=COCC(C)C | inactive | inactive | inactive | inactive | inactive | inactive | inactive | inactive | inactive | inactive
O=C(O)CCCCCCCCCCCBr | inactive | inactive | inactive | inactive | inactive | inactive | inactive | inactive | inactive | inactive
CCOC(=O)c1ccc(OCCN2C[C@H](O)[C@@H](O)[C@H](O)[C@H]2CO)cc1 | inactive | inactive | inactive | inactive | – | inactive | inactive | inactive | inactive | inactive
C(=C\c1ccccc1)/c1ccccc1 | inactive | inactive | inactive | inactive | inactive | inactive | 60.6 µM (active) | – | inactive | inactive
C[C@]1(Cn2ccnn2)[C@H](C(=O)O)N2C(=O)C[C@H]2S1(=O)=O | inactive | inactive | inactive | 2.39 µM [inconclusive] (active) | inactive | – | inactive | inactive | – | inactive

SMILES | Potency [1] | Potency [2] | outcome [3] | Potency [4] | Potency [5] | Potency [6] | Potency [7] | Potency [8] | Potency [9] | Potency (Aromatase (Homo sapiens))
O=C(OC(=O)c1ccccc1)c1ccccc1 | inactive | inactive | inactive | inactive | inactive | inactive | inactive | inactive | inactive | inactive
C=CC(=O)[O-].C=CC(=O)[O-].[Zn+2] | inactive | inactive | inactive | inactive | inactive | inactive | inactive | inactive | inactive | inactive
C=CC(C)(CCC=C(C)C)OC(=O)CC(C)C (stereo not drawn) | inactive | inactive | inactive | inactive | inactive | inactive | inactive | inactive | inactive | inactive
CC(C)=CCC/C(C)=C/CC/C(C)=C/CCC(=O)OC/C=C(\C)CCC=C(C)C | inactive | inactive | inactive | inactive | inactive | inactive | inactive | inactive | inactive | inactive
Brc1cc2ccccc2c2ccccc12 | inactive | inactive | inactive | inactive | inactive | inactive | inactive | inactive | inactive | inactive
CC=C(Cl)Cl | inactive | inactive | inactive | inactive | inactive | – | inactive | inactive | inactive | inactive
C1C[C@@H]2[C@H]3CC[C@H](C3)[C@@H]2C1 | inactive | inactive | inactive | inactive | inactive | inactive | inactive | inactive | inactive | inactive
CC1(C)S[C@@H]2[C@H](NC(=O)C(c3ccccc3)S(=O)(=O)O)C(=O)N2[C@H]1C(=O)O (stereo partly drawn) | inactive | inactive | inactive | inactive | inactive | inactive | inactive | inactive | – | inactive
COc1cc(N)c(Cl)cc1C(=O)NC1CCN(CCCOc2ccc(F)cc2)CC1OC (stereo not drawn) | 11.4 µM (active) | 11.4 µM (active) | inactive | inactive | inactive | inactive | – | inactive | – | inactive
Cc1ccc(C(C)(C)O)cc1 | inactive | inactive | inactive | inactive | inactive | inactive | inactive | inactive | inactive | inactive
Oc1cc2c(cc1O)[C@H]1c3ccc(O)c(O)c3OC[C@@]1(O)C2 | 61.9 µM (active) | 49.2 µM (active) | inactive | inactive | inactive | inactive | – | – | 49.2 µM (active) | 24.6 µM (active)
CCCCCCC(C)(C)C(=O)O | inactive | inactive | inactive | inactive | – | inactive | inactive | inactive | inactive | inactive
CCC(C)COC(C)=O (stereo not drawn) | inactive | inactive | inactive | inactive | inactive | inactive | inactive | inactive | inactive | inactive
CC1=Nc2ccc3ccccc3c2C1(C)C | inactive | inactive | inactive | – | inactive | inactive | – | inactive | inactive | inactive
NC(=O)c1ccncc1 | inactive | inactive | inactive | – | inactive | – | – | – | inactive | inactive
Cc1ccc(OC(=O)c2ccccc2O)cc1 | inactive | inactive | inactive | – | inactive | – | – | – | inactive | inactive
